Measured values as given in PubChem BioAssay AID1159580 (chemical genetic matrix, 2015).
The campaign covered roughly 5,500 compounds. About 2,000 (36%) were called active. Another 18% or so got no clear call; they are omitted. No stated cut-off is given here; in the data, active means normalized growth mostly below about 0.91 (no sharp cut-off); inconclusive means no clear call, values can overlap the other calls; inactive means mostly above about 0.92. Some of the results follow.

Assay: chemical genetic growth profiling, strain panel (AID 1159580);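 further: tested at 20 µM; growth read once vehicle control cultures reached saturation at 30 °C; 1 = growth at the plate median or of vehicle wells; lower values mean less growth of the strain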
Conditions: growth OD

Measured: normalized growth

C[C@H]1[C@H](C)CC[C@]2(CO)CC[C@]3(C)C(=CCC4[C@@]5(C)CC[C@H](O)C(C)(C)C5CC[C@]43C)[C@H]12 (some centres not stated)
inactive: S. cerevisiae deletion strains, locus YKL009W, strain mrt4, hits give low values 1.01 | S. cerevisiae deletion strains, locus YKL068W, hits give low values 1.02 | S. cerevisiae deletion strains, locus YKL085W, strain MDH1 (second series), hits give low values 1.04 | S. cerevisiae deletion strains, locus YKL085W, strain MDH1, hits give low values 1.04 | S. cerevisiae deletion strains, locus YKL160W, strain elf1, hits give low values 0.995 | S. cerevisiae deletion strains, locus YKL190W, strain CNB1, hits give low values 1.01 | S. cerevisiae deletion strains, locus YKR001C, strain vps1, hits give low values 1.03 | S. cerevisiae deletion strains, locus YKR026C, strain gcn3, hits give low values 0.997 | S. cerevisiae deletion strains, locus YKR091W, strain srl3, hits give low values 0.988 | S. cerevisiae deletion strains, locus YLL001W, strain dnm1, hits give low values 1.01 | S. cerevisiae deletion strains, locus YLL026W, hits give low values 1.01 | S. cerevisiae deletion strains, locus YLL041C, strain sdh2, hits give low values 1 | S. cerevisiae deletion strains, locus YLR027C, strain aat2, hits give low values 0.976 | S. cerevisiae deletion strains, locus YLR039C, strain RIC1, hits give low values 1.08 | S. cerevisiae deletion strains, locus YLR058C, strain SHM2, hits give low values 1.02 | S. cerevisiae deletion strains, locus YLR102C, strain apc9, hits give low values 1.02 | S. cerevisiae deletion strains, locus YLR113W, strain HOG1, hits give low values 0.967 | S. cerevisiae deletion strains, locus YLR221C, strain rsa3, hits give low values 0.986 | S. cerevisiae deletion strains, locus YLR258W, strain gsy2, hits give low values 0.989 | S. cerevisiae deletion strains, locus YLR262C, strain YPT6 (second series), hits give low values 1.04 | S. cerevisiae deletion strains, locus YLR262C, strain YPT6, hits give low values 1.08 | S. cerevisiae deletion strains, locus YLR268W, strain sec22, hits give low values 1.03 | S. cerevisiae deletion strains, locus YLR320W, strain mms22, hits give low values 0.987 | S. cerevisiae deletion strains, locus YLR330W, strain CHS5, hits give low values 1.01 | S. cerevisiae deletion strains, locus YLR342W, strain FKS1 (second series), hits give low values 1 | S. cerevisiae deletion strains, locus YLR342W, strain FKS1, hits give low values 0.989 | S. cerevisiae deletion strains, locus YLR357W, strain rsc2, hits give low values 0.999 | S. cerevisiae deletion strains, locus YLR370C, strain arc18, hits give low values 1 | S. cerevisiae deletion strains, locus YLR371W, strain rom2, hits give low values 1.03 | S. cerevisiae deletion strains, locus YLR384C, strain iki3, hits give low values 0.974 | S. cerevisiae deletion strains, locus YLR418C, strain cdc73, hits give low values 1.03 | S. cerevisiae deletion strains, locus YML016C, strain PPZ1, hits give low values 1.02 | S. cerevisiae deletion strains, locus YML032C, strain rad52, hits give low values 1.02 | S. cerevisiae deletion strains, locus YML120C, strain ndi1, hits give low values 0.988 | S. cerevisiae deletion strains, locus YML124C, strain tub3, hits give low values 1.03 | S. cerevisiae deletion strains, locus YMR058W, strain fet3, hits give low values 1 | S. cerevisiae deletion strains, locus YMR078C, strain ctf18, hits give low values 1.03 | S. cerevisiae deletion strains, locus YMR125W, strain sto1, hits give low values 1.01 | S. cerevisiae deletion strains, locus YMR129W, hits give low values 0.988 | S. cerevisiae deletion strains, locus YMR205C, strain PFK2, hits give low values 0.98 | S. cerevisiae deletion strains, locus YMR223W, strain ubp8, hits give low values 1.02 | S. cerevisiae deletion strains, locus YMR231W, strain pep5, hits give low values 1 | S. cerevisiae deletion strains, locus YMR263W, strain SAP30, hits give low values 1.01 | S. cerevisiae deletion strains, locus YMR307W, strain GAS1, hits give low values 1.06 | S. cerevisiae deletion strains, locus YNL067W, strain RPL9B, hits give low values 1.01 | S. cerevisiae deletion strains, locus YNL071W, strain lat1, hits give low values 0.995 | S. cerevisiae deletion strains, locus YNL183C, strain NPR1, hits give low values 0.967 | S. cerevisiae deletion strains, locus YNL209W, strain ssb2, hits give low values 0.988 | S. cerevisiae deletion strains, locus YNL233W, strain BNI4, hits give low values 1.01 | S. cerevisiae deletion strains, locus YNL248C, strain rpa49, hits give low values 1 | S. cerevisiae deletion strains, locus YNL250W, strain rad50, hits give low values 1.04 | S. cerevisiae deletion strains, locus YNL271C, strain bni1, hits give low values 1.02 | S. cerevisiae deletion strains, locus YNL298W, strain CLA4, hits give low values 1.01 | S. cerevisiae deletion strains, locus YNL307C, strain MCK1, hits give low values 1.04 | S. cerevisiae deletion strains, locus YNL322C, strain KRE1 (second series), hits give low values 0.99 | S. cerevisiae deletion strains, locus YNR049C, strain mso1, hits give low values 0.99 | S. cerevisiae deletion strains, locus YNR052C, strain pop2, hits give low values 1.01 | S. cerevisiae deletion strains, locus YOL006C, strain TOP1, hits give low values 1.07 | S. cerevisiae deletion strains, locus YOL012C, strain htz1 1.12 | S. cerevisiae deletion strains, locus YOL147C, strain pex11, hits give low values 1.02 | S. cerevisiae deletion strains, locus YOR001W, strain rrp6, hits give low values 0.946 | S. cerevisiae deletion strains, locus YOR061W, strain CKA2, hits give low values 1.01 | S. cerevisiae deletion strains, locus YOR069W, strain VPS5, hits give low values 1.01 | S. cerevisiae deletion strains, locus YOR070C, strain gyp1, hits give low values 0.975 | S. cerevisiae deletion strains, locus YOR080W, strain dia2, hits give low values 0.992 | S. cerevisiae deletion strains, locus YOR083W, strain WHI5, hits give low values 0.995 | S. cerevisiae deletion strains, locus YOR106W, strain vam3, hits give low values 1.01 | S. cerevisiae deletion strains, locus YOR136W, strain idh2, hits give low values 1.03 | S. cerevisiae deletion strains, locus YOR144C, strain elg1, hits give low values 1.02 | S. cerevisiae deletion strains, locus YOR184W, strain ser1, hits give low values 1.01 | S. cerevisiae deletion strains, locus YOR231W, strain MKK1, hits give low values 0.996 | S. cerevisiae deletion strains, locus YOR265W, strain rbl2, hits give low values 0.986 | S. cerevisiae deletion strains, locus YOR270C, strain vph1, hits give low values 0.984 | S. cerevisiae deletion strains, locus YOR290C, strain snf2, hits give low values 0.998 | S. cerevisiae deletion strains, locus YOR316C, strain cot1, hits give low values 1.03 | S. cerevisiae deletion strains, locus YPL051W, strain arl3, hits give low values 0.998 | S. cerevisiae deletion strains, locus YPL078C, strain atp4, hits give low values 0.993 | S. cerevisiae deletion strains, locus YPL106C, strain sse1, hits give low values 1.09 | S. cerevisiae deletion strains, locus YPL240C, strain hsp82, hits give low values 1.01 | S. cerevisiae deletion strains, locus YPL241C, strain CIN2, hits give low values 0.995 | S. cerevisiae deletion strains, locus YPL256C, strain CLN2, hits give low values 1.07 | S. cerevisiae deletion strains, locus YPR119W, strain clb2, hits give low values 1.03 | S. cerevisiae deletion strains, locus YPR141C, strain kar3, hits give low values 1.04 | S. cerevisiae deletion strains, locus YPR163C, strain tif3, hits give low values 1.03 | S. cerevisiae deletion strains, locus YPR167C, strain met16, hits give low values 1.02 | S. cerevisiae deletion strains, strain wtn01, hits give low values 1.01 | S. cerevisiae strains, strain wild type, hits give low values 1
